Source: PubChem BioAssay AID690 (Sanford-Burnham Center for Chemical Genomics, 2007)
The campaign covered roughly 96,000 compounds. About 80 (0.08%) were called active. No rule for the calls is given here. A selection follows. Potency and affinity values are given separately.

Molecular target: Alkaline phosphatase, placental type (Homo sapiens) (UniProt P05187)
Assay: PLAP enzyme inhibitors, biochemical, luminescence, HTS (AID 690)
Details: purified PLAP, luminescent substrate; at 20 µM; stronger effect = higher value

Alkaline phosphatase, placental type (Homo sapiens), sequence (P05187 whole entry, looked up): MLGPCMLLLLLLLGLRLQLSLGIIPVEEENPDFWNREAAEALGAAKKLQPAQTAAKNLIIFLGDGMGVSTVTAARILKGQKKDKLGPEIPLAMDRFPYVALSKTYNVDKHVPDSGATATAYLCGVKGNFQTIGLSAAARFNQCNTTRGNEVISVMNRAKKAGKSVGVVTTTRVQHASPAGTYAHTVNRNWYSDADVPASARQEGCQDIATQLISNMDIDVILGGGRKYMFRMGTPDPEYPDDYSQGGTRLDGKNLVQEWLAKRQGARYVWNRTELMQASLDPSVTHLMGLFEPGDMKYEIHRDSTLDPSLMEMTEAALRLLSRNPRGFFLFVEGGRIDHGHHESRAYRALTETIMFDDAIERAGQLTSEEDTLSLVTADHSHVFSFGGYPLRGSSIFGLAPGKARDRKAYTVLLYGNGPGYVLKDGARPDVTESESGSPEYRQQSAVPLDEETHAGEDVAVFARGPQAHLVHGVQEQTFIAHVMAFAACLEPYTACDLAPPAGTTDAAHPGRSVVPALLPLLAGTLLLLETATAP

inhibition, inactive:
C[n+]1ccc(/C=C/c2ccc(Br)cc2)cc1 33.9%
CN(C)c1ccc(/C=C/c2cc[n+]([O-])cc2)cc1 5.5%
CN(C)c1nc(C(=O)NN)nc(N(C)C)n1 21.7%
CC1=C(/C=C/C(=O)O)C(C)(C)CCC1 -32.1%
O=C(COC(=O)c1ccc(Cl)c(S(=O)(=O)N2CCCC2)c1)NC1CCCC1 -44.5%
CCn1cc(/C=C(/C#N)S(=O)(=O)c2ccccc2)cn1 -12.8%
N#C/C(=C\c1ccc[nH]1)S(=O)(=O)c1ccccc1 -3.2%
Cc1ccc(S(=O)(=O)N[C@@H](CC(C)C)C(=O)NCc2ccco2)cc1 18.5%
CC1(C)OC(=O)C(=CNc2ccc(F)cc2)C(=O)O1 19.1%
O=C(Nc1ccc(F)cc1)c1ccccc1CC[N+](=O)[O-] 8.4%
Cc1cc(C)nc(NN2C(=O)/C(=C/c3ccccc3)SC2=S)n1 12.4%
COc1ccccc1/C=C1\SC(=S)N(Nc2nc(C)cc(C)n2)C1=O 0.7%
Cc1cc(C)n2nc(SCc3cc(=O)oc4cc(C)c(C)cc34)nc2n1 -31.2%
CC1(C)C(=O)Nc2ccccc2N1C(=O)COC(=O)CCSc1ccccc1 6.2%
COc1ccccc1-n1cnc(N)c1C(=O)c1ccccc1 4.4%
Cc1ccc(N2CCN(C(=O)c3ccccc3Br)CC2)c(C)c1 -48.2%
CCOC(=O)c1c(-n2c(C)cc(C=O)c2C)sc2c1CCCC2 -34.6%
CCOC(=O)c1c(N2C(=O)Nc3cc(Cl)c(Cl)cc3N2O)sc2c1CCCCC2 -30.1%
CCOC(=O)Nc1sc(C)nc1-c1ccccc1 5.8%
COC(=O)C1=C(C)N=C2SC(C)C(=O)N2C1c1cccc(F)c1 (centres undefined) -3.9%
CCOc1ccc(OCC)c(NS(=O)(=O)c2cccc3nsnc23)c1 -1.4%
Cn1c(C(=O)NCCN2CCOCC2)cc2sccc21 11.3%
COC(=O)c1ccc2c(c1)C(C)(C)C(/C=C/c1ccc(OC)c(OC)c1OC)=[N+]2C -29.3%
COC(=O)c1ccc(/C=C/C(=O)c2ccc(OC)cc2)cc1 15.1%
COC(=O)c1ccc2nc(C)c(C)nc2c1 8.5%
COC(=O)c1ccc(/C=C/C(=O)c2ccc(OC)c(OC)c2)cc1 5.6%
O=C(CCCCCN1C(=O)c2ccccc2C1=O)Nc1ccc(S(=O)(=O)N2CCCCC2)cc1 8.2%
c1ccc(Cc2nn3c(Cn4nnc5ccccc54)nnc3s2)cc1 15.9%
COc1ccc(CCNC(=O)C2CC(=O)N(C3CCCC3)C2)cc1OC (centres undefined) -44.7%
Cc1cc(=O)n2c(ccc3ccccc32)c1C#N 8.7%
CCC(C)(C)NC(=O)C(c1cccs1)N(CC1CCCO1)C(=O)Cn1nnc2ccccc21 (centres undefined) -0.8%
Cc1cc(C)cc(NC(=O)CSc2nnc(-c3ccccc3)n2N)c1 -9.3%
Nc1c(-c2ccc(Cl)cc2)cnn1-c1cccc([N+](=O)[O-])c1 2.9%
COc1ccc(C(=O)O/N=C(\C)c2ccccc2)cc1 2.4%
c1ccc(Nc2cc(Nc3ccccc3)[nH]n2)cc1 11.7%
c1ccc(Nc2ccccn2)cc1 4.3%
Cc1cc(-c2ccccc2)n2nc(C)c(C#N)c2n1 -0.5%
C=CCOC(=O)C1=C(C)NC(=O)NC1/C=C/c1ccccc1 (centres undefined) 16.7%
O=C(Cn1ccc2ccccc2c1=O)NCCC(=O)NC1CCN(Cc2ccccc2)CC1 -48.7%
O=C(N1CCOCC1)N1CCC(n2nnc3cc(F)ccc32)CC1 -19.8%
O=C(NCc1ccccc1)c1ccc(-c2ccc(F)cc2)o1 3.6%
COc1ccc(-c2nc(-c3ccc(Br)o3)no2)cc1OC -40.2%
COc1ccc(-c2noc(-c3ccc(Br)o3)n2)cc1OC 29%
Cc1ccc(CNC(=O)c2ccc(C#CC(C)(C)O)s2)cc1 20.2%
O=C(CNS(=O)(=O)/C=C/c1ccccc1)OCC(=O)N1CCC(Cc2ccccc2)CC1 -18.3%
Cc1nc2c3cnn(-c4ccccc4)c3ncn2n1 41.1%
c1ccc(-n2ncc3c2ncn2nnnc32)cc1 -8.9%
CC(C)C1N=C2c3ccccc3N=C(SCC#N)N2C1=O (centres undefined) -3.7%
CC(C)C1N=C2c3ccccc3N=C(SCC(=O)NCCc3ccc(S(N)(=O)=O)cc3)N2C1=O (centres undefined) -3.1%
CCn1c(SCC(=O)C(C)(C)C)nnc1-c1ccccc1OC 5.6%
C=CCn1c(SCC(=O)Nc2ccc3c(c2)OCO3)nnc1-c1ccccc1OC -54.3%
CCOC(=O)CNC(=O)CSc1nnc(-c2ccccc2OC)n1CC -10.2%
C=CCn1c(SCC(=O)c2ccc(OC)cc2)nnc1-c1cc2cccc(OC)c2o1 21.9%
CCn1c(CSc2nc3ccccc3s2)nnc1SCC(=O)c1ccc(Cl)cc1 -26.1%
COc1ccc(-n2nnnc2SCC(=O)c2cccc(OC)c2)cc1 8.8%
CCn1c(CSc2nc3ccccc3s2)nnc1SCC(=O)c1ccc(O)cc1O -26.1%
COc1ccc(-n2nnnc2SCC(N)=O)cc1 20.8%
COc1ccc(CNc2n[nH]c(NCc3ccc(OC)c(OC)c3)n2)cc1OC -86.4%
O=C(CC1(O)C(=O)Nc2ccccc21)c1cccnc1 (centres undefined) 26.9%
COc1cc2c(cc1NC(=O)CSc1nnnn1-c1ccccc1)oc1ccccc12 21.8%
CCc1ccc(C(=O)COC(=O)C(Cc2ccccc2)NC(=O)c2ccc(Cl)cc2)cc1 (centres undefined) -8.9%
CCc1ccc2nc3c(c(C(=O)O)c2c1)CCC3 7.8%
Cc1ccc(S(=O)(=O)N2CCC(=O)N2)cc1 -17.1%
CCCc1nc(NCc2ccccn2)c2nnn(Cc3ccccc3F)c2n1 -1.1%
COc1ccc(NC(=O)Cc2cccs2)c(OC)c1 9.5%
O=C(Cc1n[nH]c(=O)[nH]c1=O)N/N=C/c1ccccc1 -5.4%
CCn1c(SCC(=O)O)nnc1-c1ccccc1 -9.1%
CCn1c(SCC(=O)c2ccc(O)c(O)c2)nnc1-c1ccc(C)cc1 -7.9%
Cc1ccccc1CSc1nccn1-c1ccccc1 19%
COc1cccc(C2=Nn3c(nnc3-c3ccccc3O)SC2)c1 -37.4%
COc1ccc(C2=Nn3c(nnc3-c3ccco3)SC2)cc1OC 14.5%
COc1ccc(-c2nnc3n2N=C(c2cccc(Br)c2)CS3)cc1OC 7.3%
COc1ccc(C2=Nn3c(nnc3-c3ccco3)SC2)cc1 -72.6%
CCOC(=O)CC1C(=O)NCCN1C(=O)c1cccc(C(F)(F)F)c1 (centres undefined) 4.8%
COc1ccc(S(=O)(=O)NCC(=O)N(CC(=O)NCC2CCCO2)c2cc(C)ccc2C)cc1 (centres undefined) -64.9%
Cc1cc2nc(C3CCN(Cc4nnnn4Cc4ccccc4)CC3)[nH]c2cc1C -140%
Cc1ccc(Cn2nnnc2CN2CCC(c3nc4ccc(Cl)cc4[nH]3)CC2)cc1 -87.9%
COCCCNC(=O)CCn1c(=O)c2ccccc2n(CC(=O)Nc2cc(Cl)ccc2C)c1=O 7.1%
Cc1c(O)ccc(C(=O)COc2ccccc2F)c1O 8.2%
C=CCNc1ncnc2ccccc12 7.5%
Cc1ccc(N2Cc3ccccc3OC(C)C2=O)cc1 (centres undefined) -23.8%
Cc1cn2c(-c3cccnc3)nnc2s1 3.7%
CCCn1c(=O)[nH]c(=O)c2c1nc(-c1ccc(OC(F)F)cc1)n2CCN1CCOCC1 12.5%
COCc1[nH]nc2c1C(c1ccc(OC)cc1)C(C#N)=C(N)O2 (centres undefined) 6.1%
CCCc1[nH]nc2c1C(c1cccc(OC)c1)C(C#N)=C(N)O2 (centres undefined) -46.3%
COCc1[nH]nc2c1C(c1ccc(OC)c(OC)c1)C(C#N)=C(N)O2 (centres undefined) -0.8%
CCCc1[nH]nc2c1C(c1cc(OC)cc(OC)c1)C(C#N)=C(N)O2 (centres undefined) -45.4%
CC(=O)N(C)c1ccc(NC(=O)/C=C/c2ccccc2Cl)cc1 0.9%
CCC1=C(OC(=O)c2ccccc2)C(C)(C)C(c2ccccc2)OC1=O (centres undefined) 22.6%
CC1=C(C(N)=O)C(c2ccncc2)n2nc(-c3ccccc3Cl)nc2N1 (centres undefined) 8.9%
CCOC(=O)c1ccc(CNC(=O)Cn2nnc(-c3ccc(C)cc3)n2)o1 1.5%
COC(=O)c1ccc(C)c(NC(=O)Cn2cnc3ccccc3c2=O)c1 5.9%
CCN=c1scc(-c2ccco2)n1/N=C/c1ccc(O)cc1 -11.5%
CCN=c1scc(-c2ccco2)n1/N=C/c1ccc(OC)c(O)c1 -2.2%
CCc1ccc(CN2CCN(S(=O)(=O)Cc3ccccc3)CC2)cc1 11.5%
CC(=O)Nc1ccc(-c2cc3ccccc3o2)cc1 0.5%
Cc1ccccc1C(=O)c1cccn1CC(=O)NCC1CCCO1 (centres undefined) -11.1%
COc1ccc(/C=C2\N=C3CCCCCN3C2=O)cc1OC -6.1%
COc1cccc(/C=C2\N=C3CCCCCN3C2=O)c1 2.1%
